CF NFkB inh: cystic fibrosis NF-kB activation inhibition; inhibition, % at 5 µM; 360,000 compounds, 0.86% hits; KKLEB NF-kB-GFP reporter, PAF-induced, GFP fluorescence overnight;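 active means at least 50% inhibition at 5 µM, scaled per plate between neutral and stimulator controls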;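 further: PAF is a Pseudomonas aeruginosa culture filtrate used as stimulus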
KKLEB tox: CF airway cell cytotoxicity counter-screen | KKLEB CF airway cells viability, ATPlite luminescence, overnight; hits give low values; cells stimulated with P. aeruginosa culture filtrate | activity change (cytotoxicity), % at 5 µM | 360,000 compounds, 0.36% hits | AID 602141;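 active means corrected activity change at or below -50% at 5 µM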
CHOP inh: inhibitors of CHOP induction in ER stress response; CHO-K1 CHOP-promoter luciferase, tunicamycin-induced, 15-18 h; inhibition, % at 10 µM; 220,000 compounds, 3.8% hits;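 active means compounds that reduced the stress-induced luciferase reporter signal by more than about 70% of percent inhibition, limit read from the data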
HIF-2a block: HIF-2a inhibition | 786-0 RCC cells HIF-2a reporter, luciferase luminescence, overnight | inhibition, % at 18.8 µM | 360,000 compounds, 0.72% hits | AID 624352;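 active means inhibition of the luminescence signal of 40% or more relative to plate controls, in a single-dose primary screen at 18.75 µM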
MITF TRPM1 inh: MITF TRPM1 promoter inhibition in SK-MEL-5 cells; SK-MEL-5 TRPM1 promoter luciferase, 24 h; inhibition, % at 12.5 µM; 330,000 compounds, 0.83% hits; AID 488899;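 active means mean inhibition across replicates of 60% or more, whatever share of single replicates reaches that level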
Peg3 promoter: Peg3 promoter activity inhibition | AID 588405 | 360,000 compounds, 1.7% hits | inhibition, % at 20 µM | HeLa PEG-Prom luciferase reporter, luminescence, overnight;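 active means inhibition of at least 50% at 20 µM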
A number is an active result. Sampled rows, rich in hits. Any-hit rate of the full collection: about 4.3%.

For C=CCN(C(=O)CSc1nc2c(sc3ccccc32)c(=O)n1CCN(CC)CC)c1ccccc1 the results were CF NFkB inh inactive, KKLEB tox inactive, CHOP inh inactive, HIF-2a block inactive, MITF TRPM1 inh inactive and Peg3 promoter 64.
`CC1(C)Cc2c(C#N)c(N3CCN(C(=O)c4ccco4)CC3)nc(Cc3ccccc3)c2CO1` gave CF NFkB inh inactive, KKLEB tox inactive, CHOP inh 88, HIF-2a block inactive, MITF TRPM1 inh inactive and Peg3 promoter inactive.
`O=c1cc(-c2ccccc2)[nH]n1-c1ccc([N+](=O)[O-])cc1` gave CF NFkB inh 59, KKLEB tox -55, CHOP inh inactive, HIF-2a block inactive, MITF TRPM1 inh inactive and Peg3 promoter inactive.
O=C(Nc1cc2c(cc1Cl)-c1ccc([N+](=O)[O-])cc1C2=NO)C(F)(F)F was read as CF NFkB inh inactive, KKLEB tox inactive, HIF-2a block inactive, MITF TRPM1 inh inactive and Peg3 promoter 57.
For O=C(CN1CCSCC1)N/N=C/c1cccc(Cl)c1 the results were CF NFkB inh inactive, KKLEB tox inactive, CHOP inh inactive, HIF-2a block inactive, MITF TRPM1 inh inactive and Peg3 promoter inactive.
Screening COc1cc(C(=O)N=c2sc3ccccc3n2C)cc(OC)c1OC returned CF NFkB inh inactive, KKLEB tox inactive, CHOP inh inactive, HIF-2a block inactive, MITF TRPM1 inh inactive and Peg3 promoter inactive.
Screening O=C1c2cc(Br)ccc2N(Cc2ccc(Br)cc2)S(=O)(=O)C1c1cc(Cl)c(Cl)cc1[N+](=O)[O-] (stereo unspecified) returned CF NFkB inh inactive, KKLEB tox inactive, HIF-2a block inactive, MITF TRPM1 inh inactive and Peg3 promoter inactive.
`O=C(O)c1cccc(N/N=C/c2sc(N3CCOCC3)nc2-c2ccccc2)c1` gave CF NFkB inh inactive, KKLEB tox inactive, CHOP inh inactive, HIF-2a block inactive, MITF TRPM1 inh inactive and Peg3 promoter inactive.
For Cc1ccc2c(c1)/C(=N/OC(=O)c1ccc(F)cc1)CCS2 the results were CF NFkB inh inactive, KKLEB tox inactive, CHOP inh inactive, HIF-2a block inactive, MITF TRPM1 inh inactive and Peg3 promoter inactive.
For CC(=O)Nc1cc(=O)c2cccnc2[nH]1 the results were CF NFkB inh inactive, KKLEB tox inactive, HIF-2a block inactive, MITF TRPM1 inh inactive and Peg3 promoter inactive.
For Cc1ccc(C)c(OCCC(=O)OCc2csc(CC(=O)Nc3ccccc3C)n2)c1 the results were CF NFkB inh inactive, KKLEB tox inactive, HIF-2a block inactive, MITF TRPM1 inh inactive and Peg3 promoter inactive.
For COC(=O)[C@@]12C[C@@H](CC(=O)NCCC(C)C)C(=O)N(Cc3ccc4c(c3)OCO4)C1=CCC(C)(C)C2 the results were HIF-2a block inactive.
`COc1cc(SC)ccc1C(=O)Nc1ccc(Br)cn1` gave CF NFkB inh inactive, KKLEB tox -84.8, CHOP inh inactive, HIF-2a block inactive, MITF TRPM1 inh inactive and Peg3 promoter 55.4.
For CCCCNC(=S)N(C)/N=C/c1c(F)cccc1F the results were CF NFkB inh inactive, KKLEB tox inactive, CHOP inh inactive, HIF-2a block inactive, MITF TRPM1 inh inactive and Peg3 promoter inactive.
CCN1/C(=C/C=C/C=C/C=C/c2sc3ccccc3[n+]2CC)Sc2ccccc21 was read as CF NFkB inh inactive, KKLEB tox inactive, HIF-2a block inactive, MITF TRPM1 inh 95 and Peg3 promoter inactive.
For C=CCc1cccc(/C=N/NC(=O)CNc2ccccc2OC)c1O the results were CF NFkB inh inactive, KKLEB tox inactive, CHOP inh 89, HIF-2a block inactive, MITF TRPM1 inh inactive and Peg3 promoter inactive.
`CC(C)CCn1c(Oc2ccc(Cl)cc2)nc2c1c(=O)n(C)c(=O)n2C` gave CF NFkB inh inactive, KKLEB tox inactive, CHOP inh 76, HIF-2a block inactive, MITF TRPM1 inh inactive and Peg3 promoter inactive.
CCNC(=O)C1(C)CCN(C(=O)c2ccc(-c3ccccc3)cc2)C1 (stereo unspecified) was read as CF NFkB inh inactive, KKLEB tox inactive, HIF-2a block inactive and Peg3 promoter inactive.
Screening O=C(Nc1nc2c(Br)cc(Br)cc2c(=O)s1)C1CCC1 returned CF NFkB inh inactive, KKLEB tox inactive, CHOP inh 91, HIF-2a block inactive, MITF TRPM1 inh inactive and Peg3 promoter inactive.
For O=S1(=O)CCN(CCCCc2ccccc2)CC1 the results were CF NFkB inh inactive, KKLEB tox inactive, HIF-2a block inactive and Peg3 promoter inactive.
Screening CC(C)(C)C(=O)COC(=O)c1cccc(NC(=O)c2ccco2)c1 returned CF NFkB inh inactive, KKLEB tox inactive, CHOP inh 72, HIF-2a block inactive, MITF TRPM1 inh inactive and Peg3 promoter inactive.
`COc1ccc2oc(=Nc3ccccc3)c(-c3nc4ccccc4[nH]3)cc2c1` gave CF NFkB inh inactive, KKLEB tox -67.0, CHOP inh 85.6, HIF-2a block inactive, MITF TRPM1 inh inactive and Peg3 promoter inactive.
For COc1cccc(CNCc2cc(OC)cc(OC)c2)c1 the results were CF NFkB inh inactive, KKLEB tox inactive, HIF-2a block inactive, MITF TRPM1 inh inactive and Peg3 promoter inactive.
Screening COc1ccc(OC)c(C2Nc3ccccc3NC3=C2C(=O)CC(C)(C)C3)c1 (stereo unspecified) returned CF NFkB inh inactive, KKLEB tox inactive, HIF-2a block inactive, MITF TRPM1 inh inactive and Peg3 promoter inactive.
Screening COc1ccc(-c2coc3c(C(=O)Nc4cccnc4)cccc23)c(C)c1 returned CF NFkB inh inactive, KKLEB tox inactive, HIF-2a block inactive and Peg3 promoter inactive.
`C=CCn1c(=O)c2ccc(C(=O)NCc3ccccc3)cc2n(Cc2ccc(C)cc2)c1=O` gave CF NFkB inh inactive, KKLEB tox inactive, CHOP inh 79, HIF-2a block inactive and Peg3 promoter inactive.
c1ccc(-c2cn3nc4c(nc3n2)CCCC4)cc1 was read as CF NFkB inh inactive, KKLEB tox inactive, CHOP inh inactive, HIF-2a block inactive, MITF TRPM1 inh 73 and Peg3 promoter inactive.
Cn1c(=O)c2c(nc(SCc3nn[nH]n3)n2Cc2ccccc2F)n(C)c1=O was read as CF NFkB inh inactive, KKLEB tox inactive, CHOP inh inactive, HIF-2a block inactive, MITF TRPM1 inh inactive and Peg3 promoter inactive.
Screening CN(Cc1ccc(Cl)s1)C(=O)CCl returned CF NFkB inh inactive, KKLEB tox inactive, CHOP inh 105, HIF-2a block inactive, MITF TRPM1 inh inactive and Peg3 promoter inactive.
Screening CCCCCc1c(C)nc(Nc2ccc(F)cc2)[nH]c1=O returned CF NFkB inh inactive, KKLEB tox inactive, CHOP inh 82, HIF-2a block inactive, MITF TRPM1 inh inactive and Peg3 promoter inactive.
